Consider 20 compounds from PubChem BioAssay AID2642 (Johns Hopkins Ion Channel Center, 2010).

Hit rate of the full screen: of about 310,000 compounds, about 3,900 (1.3%) were called active.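 How the source made its calls: active means compounds whose thallium flux B-score, printed positive for inhibition, exceeds three library SD while starting fluorescence stays within three; inactive means the rest.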 Shown is part of a subset that was picked to be rich in actives.

Chain of Potassium voltage-gated channel subfamily KQT member 1 (Homo sapiens) (P51787 whole entry, looked up): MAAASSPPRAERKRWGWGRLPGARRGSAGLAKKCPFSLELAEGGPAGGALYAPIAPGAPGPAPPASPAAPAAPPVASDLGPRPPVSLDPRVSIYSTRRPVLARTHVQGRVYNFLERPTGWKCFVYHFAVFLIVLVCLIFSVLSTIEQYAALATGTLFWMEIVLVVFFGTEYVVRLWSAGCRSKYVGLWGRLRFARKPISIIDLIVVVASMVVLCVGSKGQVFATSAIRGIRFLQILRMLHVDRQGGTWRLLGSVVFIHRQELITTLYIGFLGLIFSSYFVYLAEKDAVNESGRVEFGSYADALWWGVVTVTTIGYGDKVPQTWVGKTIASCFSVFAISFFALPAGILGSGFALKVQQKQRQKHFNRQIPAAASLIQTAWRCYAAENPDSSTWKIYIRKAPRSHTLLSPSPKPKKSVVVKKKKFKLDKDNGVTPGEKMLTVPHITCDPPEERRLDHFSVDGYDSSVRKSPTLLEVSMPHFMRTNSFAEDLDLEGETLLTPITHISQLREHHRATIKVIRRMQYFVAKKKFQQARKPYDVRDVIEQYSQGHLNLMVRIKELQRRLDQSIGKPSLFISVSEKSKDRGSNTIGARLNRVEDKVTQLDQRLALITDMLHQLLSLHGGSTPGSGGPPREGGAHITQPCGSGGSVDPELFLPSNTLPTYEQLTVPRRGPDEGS

The assay has as its target Potassium voltage-gated channel subfamily KQT member 1 (Homo sapiens) (UniProt P51787). Description: KCNQ1 potassium current blockers – cell-based, thallium flux, high-throughput, primary screen (AID 2642).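 Further: channel opened by potassium depolarization with thallium stimulus after 20 min compound exposure.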 The following applies: CHO-K1 KCNQ1, FluxOR thallium flux fluorescence, at 10 µM; stronger effect = higher value.
With `CCOc1ccc(-c2cc(C)[n+](CCN(CC)CC)c(-c3ccc(OCC)cc3)c2)cc1`, the B-score was 7 (active).
For the compound `CSC1=NP(=S)(SC)N(C)c2nc3n(c21)CCC3` (stereo not given), the B-score result is “inactive”.
Take `C/C=C/CC1(CC)C(=O)NC(=S)NC1=O`: the B-score result is “inactive”.
On to `C=Cn1ccnc1P(=S)(c1cc(N(CC)CC)ns1)c1nccn1C=C`, for which the B-score result was “inactive”.
For `CN(C)S(=O)(=O)c1cc(C(=O)N2CCC(C(=O)O)(c3ccccc3)CC2)ccc1Cl` the value was “inactive”; for `CCCCCCCCCCCCn1ccc(=N)cc1`, 13 (active).
As to `C/C(=N/O)c1ccc2ccc3ccccc3c2c1`, the B-score entry is “inactive”.
Take `COC(=O)C1=C(c2ccccc2)C[C@@H]2CC[C@H]1N2C(=O)N1CCCCC1`: the B-score entry was “inactive”.
For the compound `CN(C)c1nc(N(C)C)nc(N(C#N)CCCl)n1`, the B-score entry was “inactive”.
On to `CC1=CC(=Cc2sc3ccccc3[n+]2C)C=C(C)O1`, for which the B-score result is “inactive”.
`Cc1ccc(-c2nc3ccccc3c(=O)n2-c2ccc(Br)cn2)cc1`: the B-score entry is “inactive”.
For `CCOc1cccc(=NC2CCCCC2)c2c(C)[nH]c(C)c12`, the B-score was 7 (active).
On to `COc1ccccc1N1CCN(C(CNC(=O)Oc2ccccc2)c2cccnc2)CC1` (stereo not given), for which the B-score entry was “inactive”.
For `Clc1ccc2nc3c(c(-c4ccccc4)c2c1)CNCC3` the value was “inactive”.
Take `O=C(Nc1cccc2ccccc12)N1CCC2(CC1)OCCO2`: the B-score result is “inactive”.
With `O=C1CC(=O)N(Cc2ccccc2)C(=O)N1CCCCCCN1C(=O)CC(=O)N(Cc2ccccc2)C1=O`, the B-score result is “inactive”.
Take `CC(C)(C)c1ccc(CN2C(=O)CN=C(c3ccccc3)c3ccccc32)cc1`: the B-score is 6 (active).
Take `CCN1C(=O)C(=Cc2c(C)n(CC(=O)NCC3CCCO3)c3ccccc23)C(=O)N(CC)C1=S` (stereo not given): the B-score entry was “inactive”.
Then `O=c1[nH]c(=O)n(-c2ccc(F)cc2)c(O)c1C=NCCN1CCCCC1`, with “inactive”; and `O=C(N/N=C/c1c(O)n(C2CC2)c(=S)[nH]c1=O)c1ccccc1Cl`, with “inactive”.
